The nature of test [1]: small molecules captured by biotinylated probe aFSTL3 – biochemical, small-molecule microarray, fluorescence 635/667, stem cell growth factor project, primary screen (AID 1064).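 Note: measures binding of the biotinylated anti-FSTL3 antibody to printed compounds.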 The settings on record: higher = more signal.
Test [2] can be described thus: binders from COS7 lysate, DM2A8 probe, primary screen, torsin A project, cell lysate, small-molecule microarray, fluorescence 635/667 (AID 1065). The settings on record: higher = more signal, COS7 lysate expressing mutant human TOR1A.
The nature of test [3]: small molecules captured by biotinylated probe aFGF2 – biochemical, small-molecule microarray, fluorescence 635/667, stem cell growth factor project, primary screen (AID 1067).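 Note: measures binding of biotinylated aFGF2 protein to printed compounds on slides; z-score merges feature fluorescence and signal-to-noise across triplicate slides.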 The note with it: higher = more signal.
Test [4] is described as follows: small molecules captured by biotinylated probe aFGF10 – biochemical, small-molecule microarray, fluorescence 635/667, stem cell growth factor project, primary screen (AID 1071).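 Note: score merges 667 nm spot intensity and signal to noise from triplicate slides.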 The settings on record: higher = more signal.
Test [5] addresses Neurogenic locus notch homolog protein 2 (Homo sapiens) (UniProt Q04721). As to the kind of experiment: small molecules binding Notch2 protein – biochemical, small-molecule microarray, 635 nm fluorescence, stem cell growth factors, primary screen (AID 1073). The settings on record: higher = more signal.
Test [6] addresses Pro-neuregulin-1, membrane-bound isoform (Homo sapiens) (UniProt Q02297). As to the kind of experiment: small molecules binding neuregulin-1 protein – biochemical, small-molecule microarray, fluorescence 635/667, psychiatric disease protein project, primary screen (AID 1075).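 Note: score combines 667 nm spot fluorescence with signal to noise.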 The note with it: NRG1 binding, 635 nm fluorescence, higher = more signal.
For test [7], the system named is Neuregulin-1 EGF-like domain. As to the kind of experiment: small molecules binding NRG1 EGF domain – biochemical, small-molecule microarray, 635 nm fluorescence, primary screen (AID 1081).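 Note: binding of the protein to compounds printed on small-molecule microarray slides.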 The settings on record: higher = more signal.
Test [8] can be described thus: FRG1 expression reporter modulators in myotubes – cell-based, C2C12 myotubes, firefly/Renilla luciferase, luminescence, FRG1 inhibition for FSHD, primary screen (AID 1084). The note with it: FRG1 promoter luciferase, higher = more signal, called active from +8 up or from −8 down.
Test [9] is described as follows: small molecules captured by biotinylated probe aFST – biochemical, small-molecule microarray, fluorescence 635/667, stem cell growth factor project, primary screen (AID 1086).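 Note: score merges 667 nm fluorescence with signal-to-noise of each printed compound spot.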 The note with it: higher = more signal.
Test [10] in a line: binders of probe aHhip on microarray, primary screen, stem cell growth factor project, biochemical, small-molecule microarray, fluorescence 635/667 (AID 1087).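 Note: score merges spot fluorescence at 667nm with spot signal to noise ratio.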 The settings on record: higher = more signal.
Test [11] concerns PRMT1 (protein arginine N-methyltransferase 1). Briefly: small molecules binding arginine methyltransferase PRMT1 – biochemical, small-molecule microarray, 635 nm fluorescence, primary screen (AID 1088).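 Note: binding of Prmt1 protein to compounds spotted on small-molecule microarray slides.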 The note with it: higher = more signal.
A short description of test [12]: growth effects on S. cerevisiae YJM789 – YJM789 clinical isolate, OD600, 24 h, basal, primary screen (AID 1089).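 Note: growth of clinical yeast isolate S. cerevisiae YJM 789 seeded 1000 cells per well; test concentration not given here.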 The settings on record: higher = more signal, called active from +8 up or from −8 down.
A short description of test [13]: S. pombe growth modifiers, basal conditions – strain 972, OD600, 24 h, no modulator, primary screen (AID 1090).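 Note: basal condition with compound alone and no growth modifier present; test concentration not given here.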 The note with it: S. pombe 972 growth, higher = more signal, called active from +8 up or from −8 down.
Test [14] is described as follows: budding yeast growth modifiers under rapamycin – strain BY4716, OD600, 96 h, primary screen (AID 1091). Note: test concentration not given here. The settings on record: S. cerevisiae BY4716 + rapamycin, higher = more signal, called active from +8 up or from −8 down.
For test [15], the target named is Torsin-1A-interacting protein 2 (Homo sapiens) (UniProt Q8NFQ8). Briefly: small molecules binding lysate-expressed LULL1 – cell lysate, human LULL1 lysate, 635/667 nm fluorescence, primary screen (AID 1092).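 Note: probe is lysate of COS7 cells overexpressing human LULL1; score merges per-feature 667 nm fluorescence with signal-to-noise.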 The settings on record: small-molecule microarray, hLULL1 lysate binding, 635 nm fluorescence; higher = more signal.
Sequence of Torsin-1A-interacting protein 2 (Homo sapiens) (Q8NFQ8 whole entry, looked up): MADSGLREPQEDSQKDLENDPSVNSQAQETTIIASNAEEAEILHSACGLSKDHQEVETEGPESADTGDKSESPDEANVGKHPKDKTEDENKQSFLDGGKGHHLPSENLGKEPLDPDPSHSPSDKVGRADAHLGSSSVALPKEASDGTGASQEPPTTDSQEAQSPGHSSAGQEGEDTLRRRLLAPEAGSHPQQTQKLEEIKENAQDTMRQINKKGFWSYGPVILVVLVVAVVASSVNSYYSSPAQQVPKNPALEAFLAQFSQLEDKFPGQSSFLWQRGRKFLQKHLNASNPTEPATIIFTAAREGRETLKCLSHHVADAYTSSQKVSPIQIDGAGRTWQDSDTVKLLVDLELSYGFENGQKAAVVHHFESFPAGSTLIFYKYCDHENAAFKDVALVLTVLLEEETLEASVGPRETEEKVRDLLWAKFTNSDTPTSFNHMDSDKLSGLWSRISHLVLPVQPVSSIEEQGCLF
A short description of test [16]: optical density change of DRC41 E. coli – strain DRC41, OD650, 24 h, E. coli filamentation project, primary screen (AID 1093).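 Note: MC1000 strain lacking acrAB efflux and sulA so SOS filamentation is blocked; test concentration not given here.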 The note with it: E. coli DRC41 growth, higher = more signal, called active from +8 up or from −8 down.
Test [17] in a line: probe aLefty2 binding to arrayed compounds – biochemical, biotinylated probe, 635/667 nm fluorescence, primary screen (AID 1094).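 Note: score merges spot fluorescence near 667 nm with spot signal-to-noise ratio.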 The note with it: small-molecule microarray, higher = more signal.
Test [18] deals with Noggin (protein binding on small-molecule microarray). As to the kind of experiment: small molecules binding Noggin protein – biochemical, 635/667 nm fluorescence, primary screen (AID 1095).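 Note: score merges 667 nm feature fluorescence with signal to noise over triplicate slides.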 The note with it: 635 nm fluorescence, higher = more signal.
Test [19] deals with Neurogenic locus notch homolog protein 3 (Homo sapiens) (UniProt Q9UM47). Briefly: small molecules binding NOTCH3 protein – biochemical, 635/667 nm fluorescence, primary screen (AID 1096). The settings on record: small-molecule microarray, 635 nm fluorescence, higher = more signal.
Sequence of Neurogenic locus notch homolog protein 3 (Homo sapiens) (Q9UM47 whole entry, looked up): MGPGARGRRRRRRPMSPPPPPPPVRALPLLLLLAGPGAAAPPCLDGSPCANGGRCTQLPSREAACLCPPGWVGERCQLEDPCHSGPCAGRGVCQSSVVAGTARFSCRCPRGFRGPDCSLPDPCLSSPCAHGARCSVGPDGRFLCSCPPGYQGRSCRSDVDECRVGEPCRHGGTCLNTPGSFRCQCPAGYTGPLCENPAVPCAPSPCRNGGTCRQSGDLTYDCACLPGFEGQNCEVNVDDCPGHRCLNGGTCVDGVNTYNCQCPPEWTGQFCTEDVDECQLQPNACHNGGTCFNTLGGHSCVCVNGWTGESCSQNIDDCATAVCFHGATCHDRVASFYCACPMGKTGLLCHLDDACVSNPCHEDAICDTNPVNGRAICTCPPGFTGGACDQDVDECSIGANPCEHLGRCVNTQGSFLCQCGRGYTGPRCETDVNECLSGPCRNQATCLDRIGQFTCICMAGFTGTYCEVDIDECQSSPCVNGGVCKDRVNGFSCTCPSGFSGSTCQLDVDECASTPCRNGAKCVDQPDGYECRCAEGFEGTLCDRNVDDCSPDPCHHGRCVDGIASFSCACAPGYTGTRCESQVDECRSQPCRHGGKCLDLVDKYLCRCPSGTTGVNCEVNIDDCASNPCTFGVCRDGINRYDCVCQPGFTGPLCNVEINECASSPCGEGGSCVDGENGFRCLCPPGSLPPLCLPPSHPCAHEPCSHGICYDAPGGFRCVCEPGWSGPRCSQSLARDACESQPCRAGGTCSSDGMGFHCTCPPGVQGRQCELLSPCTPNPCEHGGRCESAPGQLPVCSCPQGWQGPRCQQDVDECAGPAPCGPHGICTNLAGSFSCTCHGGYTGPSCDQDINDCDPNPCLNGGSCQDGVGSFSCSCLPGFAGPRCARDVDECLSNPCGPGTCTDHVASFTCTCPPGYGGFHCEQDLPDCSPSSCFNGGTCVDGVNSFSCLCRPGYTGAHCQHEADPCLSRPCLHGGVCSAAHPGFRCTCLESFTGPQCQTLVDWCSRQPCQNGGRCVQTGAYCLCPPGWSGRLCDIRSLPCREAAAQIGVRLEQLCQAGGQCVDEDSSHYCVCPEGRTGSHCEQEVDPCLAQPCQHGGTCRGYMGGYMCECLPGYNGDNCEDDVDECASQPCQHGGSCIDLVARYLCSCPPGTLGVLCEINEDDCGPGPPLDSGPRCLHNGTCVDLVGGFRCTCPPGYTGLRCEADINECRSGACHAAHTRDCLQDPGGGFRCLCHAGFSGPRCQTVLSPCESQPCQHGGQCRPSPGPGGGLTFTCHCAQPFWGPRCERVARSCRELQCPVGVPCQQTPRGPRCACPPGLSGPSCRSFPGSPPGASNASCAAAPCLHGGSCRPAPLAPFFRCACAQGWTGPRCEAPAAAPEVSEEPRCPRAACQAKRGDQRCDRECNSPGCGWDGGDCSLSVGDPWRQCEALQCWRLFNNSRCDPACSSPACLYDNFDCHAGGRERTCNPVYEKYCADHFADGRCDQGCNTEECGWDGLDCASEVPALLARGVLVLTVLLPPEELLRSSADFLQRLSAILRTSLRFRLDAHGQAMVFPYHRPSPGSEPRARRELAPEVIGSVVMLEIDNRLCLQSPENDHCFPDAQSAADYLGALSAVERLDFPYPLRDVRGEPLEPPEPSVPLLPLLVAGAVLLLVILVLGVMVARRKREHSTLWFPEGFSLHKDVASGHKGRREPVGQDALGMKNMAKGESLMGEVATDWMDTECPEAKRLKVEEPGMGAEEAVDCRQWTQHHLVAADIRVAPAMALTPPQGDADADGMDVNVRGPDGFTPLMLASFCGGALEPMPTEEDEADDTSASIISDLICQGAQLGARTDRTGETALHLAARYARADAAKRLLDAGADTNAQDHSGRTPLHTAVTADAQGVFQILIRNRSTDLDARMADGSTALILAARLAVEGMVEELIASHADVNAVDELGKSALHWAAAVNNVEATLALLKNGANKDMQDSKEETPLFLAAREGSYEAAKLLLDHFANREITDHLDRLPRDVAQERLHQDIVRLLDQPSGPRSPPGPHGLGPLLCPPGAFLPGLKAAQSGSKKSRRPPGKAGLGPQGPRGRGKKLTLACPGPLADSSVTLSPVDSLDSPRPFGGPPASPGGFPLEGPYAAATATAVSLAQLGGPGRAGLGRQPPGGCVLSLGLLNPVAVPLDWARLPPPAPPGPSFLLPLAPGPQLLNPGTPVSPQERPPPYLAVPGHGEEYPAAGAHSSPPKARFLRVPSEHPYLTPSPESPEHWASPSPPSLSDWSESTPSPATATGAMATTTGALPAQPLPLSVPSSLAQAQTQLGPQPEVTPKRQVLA
Test [20] is described as follows: probe aEGFR binding to arrayed compounds – biochemical, biotinylated probe, 635/667 nm fluorescence, primary screen (AID 1097).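 Note: probe is a biotinylated anti-EGFR antibody binding compounds printed on slides; score combines fluorescence near 667 nm and signal to noise of each spot.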 The note with it: small-molecule microarray, higher = more signal.

Each structure is given as a SMILES string. Calls of active or inactive are those of the source.

Sequence of Pro-neuregulin-1, membrane-bound isoform (Homo sapiens) (Q02297 whole entry, looked up, the tested form may be a part, canonical isoform): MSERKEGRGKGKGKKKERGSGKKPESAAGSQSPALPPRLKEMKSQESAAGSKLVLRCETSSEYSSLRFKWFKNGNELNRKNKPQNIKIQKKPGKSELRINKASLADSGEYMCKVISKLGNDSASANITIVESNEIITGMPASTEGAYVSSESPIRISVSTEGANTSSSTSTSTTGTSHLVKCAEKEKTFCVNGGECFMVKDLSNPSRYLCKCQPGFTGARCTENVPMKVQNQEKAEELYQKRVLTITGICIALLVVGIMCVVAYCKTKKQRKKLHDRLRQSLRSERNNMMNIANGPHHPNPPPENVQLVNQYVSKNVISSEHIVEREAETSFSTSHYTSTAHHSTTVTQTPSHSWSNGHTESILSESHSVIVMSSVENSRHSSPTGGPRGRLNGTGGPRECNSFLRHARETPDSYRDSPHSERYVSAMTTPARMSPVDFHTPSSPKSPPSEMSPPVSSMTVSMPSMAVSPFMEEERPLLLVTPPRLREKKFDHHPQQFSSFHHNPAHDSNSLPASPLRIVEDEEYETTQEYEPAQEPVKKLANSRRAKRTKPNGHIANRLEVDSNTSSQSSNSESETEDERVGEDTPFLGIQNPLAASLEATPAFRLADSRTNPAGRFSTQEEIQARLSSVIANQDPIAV

Consider `CCN1C(=O)[C@H]2[C@H]3[C@H](O)[C@H](O)CC(=NNC(=O)OCc4ccccc4)[C@H]3CC[C@H]2C1=O`, for which the composite z-score is 0.307 in test [1]; 0.447 in test [2]; 0.0572 in [3]; -0.0005 in test [4]; -0.0049 in [5]; -0.117 in test [6]. Besides, the composite z-score in [7] was -0.696; in test [9], 0.313; in test [10], -0.13; in test [11], -0.72; in test [15], -0.3; in [17], 0.0166. Moreover, the composite z-score is 0.667 in [18], -0.169 in test [19] and -0.132 in test [20]. Besides, the z-score in test [8] was -0.209 (inactive); in test [12], -0.0067 (inactive); in [13], 0.0826 (inactive); in test [14] it was -0.144 (inactive); in test [16] it was -0.667 (inactive).

With `CO[C@@H]1COC(=O)[C@@H]2CCCN2C(=O)[C@@H](C)COC(=O)CCC[C@H]1C`, the composite z-score was -0.468 in [1]; 0.352 in [2]; -0.0836 in test [3]; 0.367 in test [4]; 0.997 in test [5]; -0.0887 in [6]. In addition, the composite z-score in test [7] is 1.19; in [9], -0.288; in [10] it was -0.0645; in test [11], 1.55; in [15], 0.871; in test [17], -0.176. For the same molecule, the figures for the composite z-score in test [18], in test [19] and in test [20] were 0.456, 0.525 and 0.158, respectively. Also, the z-score is -0.343 (inactive) in test [8]; -1.86 (inactive) in [12]; -0.875 (inactive) in test [13]; -0.815 (inactive) in [14]; -0.76 (inactive) in [16].

On to `CC(C)=NOC(C)CN1CCCc2nc(C)c(C)cc21` (stereo not given), for which the composite z-score in [1] was -0.39; in [2], -0.184; in [3] it was -0.0408; in [4], 0.897; in test [5] it was 0.652; in test [6] it was 0.702. The composite z-score in [7] is 0.61; in test [9], 0.17; in [10], -0.201; in [11] it was 1.58; in test [15], 1.31; in test [17] it was 0.406. Moreover, the composite z-score stood at 0.674 in [18], 1.07 in [19] and 0.0287 in test [20]. Further, the z-score in [8] is 0.833 (inactive); in test [12] it was 0.777 (inactive); in test [13] it was 0.516 (inactive); in [14], 0.347 (inactive); in test [16], -0.196 (inactive).

Consider `COc1ccc(OC[C@@H]2CC3[C@@H](c4ccc(Br)cc4)[C@H](C)CC[C@H]3C(=O)O2)cc1` (stereo not given in full), for which the composite z-score was -0.416 in [1]; 0.138 in test [2]; -0.142 in test [3]; 0.0248 in test [4]; 0.407 in [5]; 0.093 in test [6]. For the same molecule, the composite z-score in test [7] is -0.216; in test [9], 0.204; in test [10] it was -0.0645; in [11] it was 0.112; in test [15], 0.82; in test [17], -0.158. Besides, the composite z-score was 0.991 in test [18], 0.509 in test [19] and -0.159 in [20]. The z-score is -0.321 (inactive) in test [8]; -0.251 (inactive) in [12]; -2.64 (inactive) in test [13]; 0.0176 (inactive) in test [14]; -0.145 (inactive) in test [16].

Take `CC(=O)OC[C@H]1O[C@H](CC=NOC(C)CN2CCCc3nc(C)c(C)cc32)C=C[C@@H]1OC(C)=O` (stereo not given in full): the composite z-score is -0.255 in test [1]; 0.28 in test [2]; -0.0621 in test [3]; 0.677 in test [4]; 0.804 in test [5]; -0.188 in [6]. Further, the composite z-score was 0.819 in test [7]; 0.371 in [9]; 0.0637 in [10]; 1.19 in test [11]; 0.771 in test [15]; 0.0961 in test [17]. In addition, the composite z-score came to 0.977 in test [18], 1.04 in test [19] and 0.0473 in [20]. Moreover, the z-score in [8] is 0.437 (inactive); in test [12], 0.489 (inactive); in test [13] it was 0.483 (inactive); in test [14] it was -0.344 (inactive); in test [16], 1.14 (inactive).

Values taken from PubChem BioAssay.
